Hits are enriched below; roughly 15% of the tested compounds scored in any of these assays.
Sm TGR block: blocks Schistosoma mansoni thioredoxin glutathione reductase | Q962Y6 | Potency, µM (doses to about 114 µM), for inactives: top-dose activity change, negative = inhibition, hits mostly inhibitors | purified TGR, DTNB reduction, TNB absorbance 405 nm | 3% of 360,000 active; note: potency is the fitted concentration of half-maximal effect; % is set by controls: 0 for no effect and ±100 for the full control effect; nearly all actives have a fitted effect of over 60% in size
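Kinetic colorimetric format: TGR-catalysed, NADPH-driven DTNB reduction monitored via TNB absorbance. Enzyme dispensed at 20 nM; compound exposure 15 min at room temperature before reaction start.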
Pf growth 48h: inhibits P. falciparum growth in the first generation, 48 h | P. falciparum luciferase growth in erythrocytes, 48 h | Potency, µM (series often up to 28.7 µM), inactives show at the top dose activity change, negative = inhibition, actives largely listed as inhibitors | 5.9% of 310,000 active | AID 504832; note: potency is the fitted concentration of half-maximal effect; % is set by controls: 0 for no effect and ±100 for the full control effect
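Firefly luciferase activity from engineered P. falciparum reports growth; inhibitors lower the luminescent signal. Cultures contained 2% hematocrit erythrocytes at 0.1% final parasitemia.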
HCMV inh: inhibitors of human cytomegalovirus. HFF cells, HCMV-luciferase reporter, 72 h; hits give low values. activity change, negative = inhibition, % at 57.5 µM. 4.5% of 410,000 active; in the data active = activity change below about -60%; inconclusive = no clear call, values can overlap the other calls; inactive = above about -39%; note: % is set by controls: 0 for no effect and ±100 for the full control effect
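Two compound doses tested in HFFs infected with HCMV-luciferase, MOI 1 PFU/cell, 72 h at 37C. Lysate luminescence read with OneGlo; data normalized against buffer-only and 10uM Salinomycin inhibitor controls.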
SARS PLP yeast: blocks SARS-CoV papain-like protease in a yeast assay. S. cerevisiae expressing SARS-CoV PLpro, growth rescue. Potency, µM (highest dose often 32.9 µM), inactives show at the top dose activity, positive = growth rescue, usual class: activators. 0.19% of 330,000 active. AID 485353; calls by dose curve; note: potency is the fitted concentration of half-maximal effect; 0% is about no effect; nearly all actives have a fitted effect of over 55% in size
Pf growth 96h: P. falciparum growth inhibition at 96 hour, primary screen for plastid delayed-death inhibitors. P. falciparum luciferase reporter growth, 96 h. Potency, µM (top dose mostly 28.7 µM), inactives show at the highest dose activity change, negative = inhibition, actives largely listed as inhibitors. 6.9% of 320,000 active; note: potency is the fitted concentration of half-maximal effect; % is set by controls: 0 for no effect and ±100 for the full control effect
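P. falciparum expressing integrated firefly luciferase, in erythrocytes at 2% hematocrit, 0.05% parasitemia, incubated with compounds 96 h at 37 C, 5% CO2. Growth inhibition read as loss of luminescence; two-generation exposure targets delayed-death apicoplast inhibitors.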
HCV inh: HCV inhibition. Huh7.5.1 HCVcc-Cre infection, luciferase reporter, 44 h. Potency, µM (doses to about 41.8 µM), for the others: at the top dose activity change, negative = inhibition, usual class: inhibitors. 3.4% of 340,000 active. AID 651820; note: potency is the fitted concentration of half-maximal effect; % is set by controls: 0 for no effect and ±100 for the full control effect
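Seed cells (1,000/well) for 4 h; treat with compound and infect with HCVcc-Cre, moi about 0.5. Incubate 44 h, then detect luciferase activity.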
HCV inh confirm: confirmation of hepatitis C virus inhibitors | AID 720575 | HCVcc-Cre infectious virus cell assay, luciferase, inhibition | Potency, µM (highest dose often 41.8 µM), without a hit: at the top dose activity, negative = inhibition, most hits filed as inhibitors | shares compounds with HCV inh | 78% of 640 active; note: potency is the fitted concentration of half-maximal effect; nearly all actives have a fitted effect of over 80% in size
HCV cytotox: host cell cytotoxicity counter-screen for HCV inhibitors | HCV host cell line cytotoxicity counterscreen | shares compounds with HCV inh | 22% of 640 active | Potency, µM (doses to about 41.8 µM), without a hit: top-dose activity change, negative = cytotoxicity, actives largely listed as inhibitors;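 note: potency is the fitted concentration of half-maximal effect; 44 h compound exposure; % is set by controls: 0 for no effect and ±100 for the full control effect; nearly all actives have a fitted effect of over 55% in size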
Active calls of the source: *; ? = inconclusive; nt = no result given. Unless noted, calls come from the whole dose curve; as a rule, active = well fitted curve in the direction sought with a large enough effect; inconclusive = small, poorly fitted or top-dose-only effect, or another doubt; inactive = no such curve, though single readings can be large; an effect the other way counts as inactive or inconclusive.

SMILES | Sm TGR block | Pf growth 48h | HCMV inh | SARS PLP yeast | Pf growth 96h | HCV inh | HCV inh confirm | HCV cytotox
Cc1cc(C)c[n+](-c2[nH]c(=O)sc2/C=N/N=C(\[O-])c2cccnc2)c1 | -2% | 9% | 8 | -6% | 3% | 18% | nt | nt
COc1ccc(CCNC(=O)C/C(C)=N/NC(=O)c2cnccn2)cc1 | -15% | 3% | -12 | -3% | 1% | 10% | nt | nt
Cc1nc(N)nc(N)c1CCCc1ccc(Cl)c(Cl)c1 | nt | nt | -87* | nt | nt | 4µM* | 7µM* | ?
CSc1ccc(CN2CCN(Cc3ccc([N+](=O)[O-])cc3)CC2)cc1 | -2% | ? | -37 | 1% | ? | ? | 4µM* | 7µM*
CCn1c(=O)n(CC)c2cc(N3CCCC3)c(NC(=O)c3cc(Cl)ccc3OC)cc21 | -23% | ? | -20 | 8% | 8.3µM* | 4µM* | 16µM* | ?
Cc1cc(Nc2ccc(C)c(Cl)c2)n2nc(Cc3ccccc3)nc2n1 | 2% | nt | -14 | nt | nt | nt | nt | nt
Cc1ccc(-c2cc(C(=O)Nc3sc4c(c3C(=O)NCc3ccco3)CCC4)[nH]n2)c(O)c1 | 4% | ? | -7 | -10% | ? | -7% | nt | nt
COc1cc(C(=O)OC2C[C@H]3CC[C@@H](C2)N3C)ccc1O (some centres not stated) | -5% | 35% | 30 | 0% | 31% | 2% | nt | nt
O=C(Nc1cccc(C(F)(F)F)c1)OC1CN2CCC1CC2 (configuration not stated) | 8% | 22% | nt | 0% | 1% | -30% | nt | nt
Nc1nc(CCl)nc(N(c2ccccc2)c2ccccc2)n1 | 11µM* | 5.2µM* | -98* | 2% | 2.1µM* | 0.56µM* | 1µM* | -95%
Cc1ccc(S(=O)(=O)N(CC(=O)Nc2cccc(C(F)(F)F)c2)C(=O)N2CCN(C)CC2)cc1 | -2% | 31% | -20 | 3% | 43% | 10% | nt | nt
COc1cc(NC(=O)c2ccccc2)c(OC)cc1NC(=O)Cc1ccc(C)cc1 | -3% | -10% | -19 | -1% | ? | -17% | nt | nt
Cn1nc(C(F)(F)F)c2cc(NC(=O)OCc3ccc(C(C)(C)C)cc3)sc21 | 8% | nt | -7 | 7% | -33% | ? | 25µM* | ?
Cc1cc2c(=O)n(Cc3ccco3)c(SCC(=O)NCc3ccco3)nc2s1 | 0% | ? | -1 | 0% | nt | 3.5µM* | 2.8µM* | 36%
CCn1c(SC)nnc1-c1sc2cc(Cl)ccc2c1Cl | 5% | ? | ? | -17% | nt | 5.6µM* | -32% | -15%
CC(=O)Nc1ccc(-c2ccnc3c2CC(C(=O)NCC2CC2)O3)cc1 (configuration not stated) | nt | nt | 12 | nt | nt | nt | nt | nt
COc1ccc(C)cc1NC(=O)C(=O)NCCc1csc(-c2ccc(C)cc2)n1 | 9% | nt | 80 | nt | nt | nt | nt | nt
COc1cccc(CNC(=O)C2CCCN(S(=O)(=O)c3cn(C)cn3)C2)c1 (configuration not stated) | 2% | nt | -26 | nt | nt | nt | nt | nt
COCC(C)n1c(SCC(=O)N2CCc3ccccc3C2)nc2ccccc2c1=O (configuration not stated) | -12% | ? | -25 | -15% | 7.4µM* | ? | 20µM* | -3%
Cc1cccc(-c2sc(Nc3ccccc3)n[n+]2-c2ccccc2)c1 | -8% | ? | 8 | 3% | -23% | -4% | nt | nt
Cc1cc(C)c2nc(N3CCN(C)CC3)c(C#N)cc2c1 | -3% | 1% | 34 | -4% | ? | -3% | nt | nt
O=[N+]([O-])c1c(NCCCO)cc(Sc2nc3ccccc3s2)c2nonc12 | -8% | 0% | nt | -9% | 34% | -27% | nt | nt
CN1CCN(c2ccc([N+](=O)[O-])c3no[n+]([O-])c23)CC1 | 45µM* | ? | -98* | -5% | ? | 2.2µM* | 22µM* | 22µM*
